# This is part of a sample that, as a whole, favours compounds with a hit. Of some 83,000 tested, about 20% had one in any assay.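 Treatment: one concentration, 48 hours, 96-well format. Scoring: percent growth, with anything below 10 considered active.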 Active and inactive are the calls of the source.
# System: SN12C renal
# Assay: NCI-60 one-dose screen, 48 h (100 = growth as untreated, 0 = no growth, -100 = all killed)
# Details: 10 µM unless noted
# Experimental: Growth inhibition of the SN12C human tumor cell line is measured as a screen for anti-cancer activity. Cells are grown in 96 well plates and exposed to the test compound for 48 hours. Compounds are tested at a single concentration, which is 10^-5 M for most compounds. The reported endpoint is percent growth (GI% or GIPRCNT), where numbers from 0 - 100% represent growth inhibition, and numbers from -100% - 0 represent cell death. For example, a value of 40 represents 60% growth inhibition. A value of 0 means no net growth occurred over the course of the experiment. A value of -40 indicates 40% of cells at the beginning of the experiment died by the end of the experiment. A value of -100 means all cells are dead at the end of the experiment.
# NCI-60 Human Tumor Cell Lines Screen was performed using the standard one-dose NCI protocol, which is described in more detail at https://dtp.cancer.gov/discovery_development/nci-60/default.htm.
# Compounds with GIPRCNT values below 10 were considered active. Activity score was based on GIPRCNT using the following formula: […]
# Score is 0 for GIPRCNT values of 100 or above, 50 for GIPRCNT values of 0, and 100 for GIPRCNT values of -100.
row,SMILES,growth
1,COc1cc(/C=C2\C(=O)N(CCOc3cc(O)c4c(=O)cc(-c5ccccc5)oc4c3)c3ccccc32)cc(OC)c1O,65.9% (inactive)
2,Oc1cccc2c1NCCC2,11.7% (inactive)
3,COc1ccc(N/N=C/c2ccc3c(c2)Sc2ccccc2N3C)cc1,79.3% (inactive)
4,O=C(NC1CCCCCC1)c1ccc2c(=O)n3c(nc2c1)CCCCC3,97.8% (inactive)
5,CCCN1C2CCC1/C(=C\c1ccc(OC)cc1)C(=O)/C2=C/c1ccc(OC)cc1,75% (inactive)
6,CC1=C2[C@@H](CC1)[C@]1(C)O[C@@](C(C)C)(C[C@H]1OC(=O)CO)[C@H]2OC(=O)CCCc1ccccc1,54.9% (inactive)
7,CC1=C([Se]CC(OC(=O)[C@@H](CO)NC(=O)OC(C)(C)C)C(=O)NCCCCCC(=O)OCc2ccccc2)C(=O)c2ccccc2C1=O (stereo not given in full),-72.9% (active)
8,C#Cc1cccc(Nc2ncnc3ccc(-c4cnc(Cl)c(NS(C)(=O)=O)c4)cc23)c1,3.41% (active)
9,CCN1C(=O)N(CC)C2C1NC(=S)N2/N=C/C=C/c1cccs1 (stereo not given),30.2% (inactive)
10,O=S(=O)(c1ccc(NCSc2nc3ccccc3s2)cc1)c1ccc(NCSc2nc3ccccc3s2)cc1,95.5% (inactive)
11,N/C(=N\c1nc2ccccc2s1)NC(=O)Nc1ccccc1,29% (inactive)
12,CN1CCN(CCCNC(=O)c2c3c(n4ccccc24)C(=O)c2ncccc2C3=O)CC1,-48.5% (active)
13,CC(=O)OCC(=O)O[C@@H]1C[C@]2(C(C)C)O[C@@]1(C)[C@@H]1CC[C@@H](C)[C@H]1[C@@H]2OC(=O)/C=C/c1ccccc1,20.3% (inactive)
14,CC(C)(C)n1cc(-c2ccnc(NCCNS(=O)(=O)c3ccc(Br)cc3)c2)c(-c2cccc(O)c2)n1,35.7% (inactive)
15,C=CC(=O)NCc1cccc(Nc2ncc(Br)c(NCCCNC(=O)C3CCC3)n2)c1,1.99% (active)
16,COC1=C(OC)C(=O)C(CCCCCCCCCCO)=C(C)C1=O,57.6% (inactive)
17,C=C(C)[C@@H]1CCC[C@]2(C(=O)OC)CC[C@]3(C)[C@@H](CC[C@@H]4[C@@]5(C)CCCNC(C)(C)[C@@H]5CC[C@]43C)[C@@H]12,92.1% (inactive)
18,CS(=O)(=O)c1ccc(/C(=N/NC(N)=S)c2ccc(F)cc2)cc1,96.5% (inactive)
19,C=C(C)[C@@H]1CC[C@]2(C(=O)NC(C)=O)CC[C@]3(C)[C@H](CC[C@@H]4[C@@]5(C)CCCNC(C)(C)[C@@H]5CC[C@]43C)[C@@H]12,22.2% (inactive)
20,COc1cc(C)cc(-c2c(-c3cc(N4CC(O)C4)nc(-c4cccnc4)n3)cnn2C)c1,77.8% (inactive)

row,SMILES,growth
1,CCOc1ccc(N2C(=O)CCSC2=S)cc1,101% (inactive)
2,COc1ccc(C2=NN3C(C2)c2cc(Br)ccc2OC3c2ccncc2)cc1 (stereo not given),83.3% (inactive)
3,O=C(Nc1ccc(Cl)cc1)C1=NCCCCN1,94.5% (inactive)
4,CCN1CCN(c2cc(C(=O)Nc3cccc(Nc4ccc5c(OC)cccc5n4)c3)cc(C(F)(F)F)c2)CC1,25.4% (inactive)
5,Cc1ccc(Nc2cc(N)nc(N)n2)cc1,110% (inactive)
6,Cc1ccc2c(n1)C[C@H](C(C)(C)O)CC[C@H]2C,98.4% (inactive)
7,Cc1nc2sc(C(=O)Nc3ccccc3)c(N)c2cc1C(O)c1ccccc1 (stereo not given),25.4% (inactive)
8,CCOC(=O)C1=C(c2ccccc2)N=C2N(c3ccccc3)N=C(C(C)=O)N2C1c1ccc(Br)cc1 (stereo not given),90% (inactive)
9,COc1ccc(/C=C\c2cc(OC)c(OC)c(OC)c2)cc1OCC(=O)Nc1nc2ccccc2s1,34.9% (inactive)
10,CN1CCN(CC(=O)N(C)c2ccc(N=C(c3ccccc3)c3c(O)[nH]c4ccc([N+](=O)[O-])cc34)cc2)CC1,56.8% (inactive)
11,CCCNNC(=O)c1ccc(CNC(=O)/C=C/c2ccccc2)cc1,52.8% [2.5 µM] (inactive)
12,O=C(/C=C/c1ccc(Cl)cc1)c1ccc(Nc2ccnc3cc(Cl)ccc23)cc1,97.1% (inactive)
13,CCCCN(CCC#N)C(N)=O,106% (inactive)
14,COc1ccc(Cn2cc(C(=O)N=Nc3c(O)[nH]c4ccc(Br)cc34)nn2)cc1,102% (inactive)
15,CN(C)C(=O)OCc1ccc2c(Cl)cc(Cl)c(O)c2n1,36.6% (inactive)
16,O=C(OCC(O)(CO)C(=O)NC12CC3CC(CC(C3)C1)C2)c1ccc(Cl)cc1 (stereo not given),100% (inactive)
17,C#CC#CC#CC#CC#CC#CC#CC#CC[C@@H]1OC[C@H](COC(=O)O[C@@H](C(=O)O[C@H]2C[C@@]3(O)[C@@H](OC(=O)c4ccccc4)[C@@H]4[C@]5(OC(C)=O)CO[C@@H]5C[C@H](O)[C@@]4(C)C(=O)[C@H](OC(C)=O)C(=C2C)C3(C)C)[C@@H](NC(=O)c2ccccc2)c2ccccc2)O1,38.6% (inactive)
18,CCOC(=O)c1cc(C(=O)c2cc(OC)cc(OC)c2)n2ncccc12,44.8% (inactive)
19,COc1ccc(CNc2c3ccccc3nc3ccccc23)cc1OC,22.5% (inactive)
20,CCOC(=O)c1c(C)n2c(=O)cc(C)c3c(OC(C)=O)c(OC(C)=O)cc1c32,74.3% (inactive)

# From PubChem BioAssay (NCI)
